An excerpt weighted towards active compounds, which were near 22% of everything screened.
Shiga inhibitor = inhibitors of Shiga toxin in Vero cells. hit rate 9.2% among 290,000. Vero cells, Shiga toxin protein synthesis inhibition reporter. AID 2315. inhibition, % at 38.7 µM; in the data active = inhibition mostly above about 28%, no sharp cut-off; inactive = mostly below about 43%; also: 0% is about no effect
CHX counter = counter-screen for Shiga toxin inhibitors: cycloheximide protein synthesis inhibition | cell reporter, cycloheximide protein synthesis inhibition counterscreen | max response, % | hit rate 12% among 300,000 | AID 2314; in the data active = max response mostly above about 13%, no sharp cut-off; inactive = mostly below about 14%; also: read at 38.3 µM for the half of the compounds with a filed dose; 0% is about no effect
Pf growth 96h = P. falciparum growth inhibition at 96 hours. hit rate 6.9% among 320,000. Potency, µM (top dose mostly 28.7 µM), for inactives: at the highest dose activity change, negative = inhibition, usual class: inhibitors. P. falciparum luciferase reporter growth, 96 h. AID 504834; also: potency is read from the fitted curve at half-maximal effect; % is scaled to controls: 0 for no effect and ±100 for the full control effect
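Two parasite generations (96 h, 37 C, 5% CO2) of compound exposure in infected erythrocytes (0.05% parasitemia, 2% hematocrit). Luciferase-reporter P. falciparum; decreased luminescence indicates inhibited growth, aimed at apicoplast-acting delayed death.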
LmPK inh = inhibitors of Leishmania mexicana pyruvate kinase | purified LmPK, Kinase-Glo ATP luminescence, 1 h | Potency, µM (series often up to 57.5 µM), for inactives: at the top dose activity change, negative = inhibition, most hits filed as inhibitors | hit rate 0.37% among 290,000 | AID 1721; also: potency is read from the fitted curve at half-maximal effect; % is scaled to controls: 0 for no effect and ±100 for the full control effect
Target sequence (Q27686 whole entry, looked up): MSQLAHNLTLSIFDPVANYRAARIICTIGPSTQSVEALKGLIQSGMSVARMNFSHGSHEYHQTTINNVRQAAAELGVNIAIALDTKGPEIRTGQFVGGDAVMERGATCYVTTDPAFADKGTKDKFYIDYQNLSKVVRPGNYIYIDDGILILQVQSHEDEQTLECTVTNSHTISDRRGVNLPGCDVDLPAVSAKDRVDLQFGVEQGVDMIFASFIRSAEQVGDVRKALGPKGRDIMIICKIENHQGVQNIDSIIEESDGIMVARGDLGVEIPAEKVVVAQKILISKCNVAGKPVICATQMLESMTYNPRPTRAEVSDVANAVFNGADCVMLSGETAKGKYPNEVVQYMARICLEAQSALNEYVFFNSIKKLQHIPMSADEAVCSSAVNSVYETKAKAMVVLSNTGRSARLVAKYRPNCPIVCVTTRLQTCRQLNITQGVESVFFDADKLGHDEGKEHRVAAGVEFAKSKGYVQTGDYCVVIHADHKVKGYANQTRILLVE
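Purified LmPK (0.1 nM) with 0.5 mM PEP and 0.1 mM ADP in imidazole buffer pH 7.2 with MgCl2/KCl, 1 h at room temperature. ATP formed was read by luciferase luminescence and normalized to no-enzyme and uninhibited controls.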
Pf growth 48h = inhibits P. falciparum growth in the first generation, 48 h; P. falciparum luciferase growth in erythrocytes, 48 h; Potency, µM (top dose mostly 28.7 µM), for inactives: at the top dose activity change, negative = inhibition, most hits filed as inhibitors; hit rate 5.9% among 310,000; AID 504832; also: potency is read from the fitted curve at half-maximal effect; % is scaled to controls: 0 for no effect and ±100 for the full control effect
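A one-generation exposure of luciferase-tagged malaria parasites in RPMI 1640/Albumax erythrocyte culture, 37 C and 5% CO2. Inhibition is inferred from decreased luminescence after adding detection reagent.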
* hit, by the source's call; ? = inconclusive; · = no result shown; [ ] = remark or other dose. Unless noted, calls follow the shape of the dose curve; as a rule, active = well fitted inhibition curve with a large enough effect; inconclusive = small, poorly fitted or top-dose-only effect, or another doubt; inactive = no such curve, though single readings can be large or run the other way.

SMILES | Shiga inhibitor | CHX counter | Pf growth 96h | LmPK inh | Pf growth 48h
Cc1ccsc1C(=O)N1CCCC(CCC(=O)NCc2ccccc2F)C1 (configuration not stated) | 29 | 15* | ? | 6% | 0%
COC(=O)c1[nH]c2ccc(C)cc2c1NC(=O)CCN1CCN(Cc2ccc3c(c2)OCO3)CC1 | -10 | -4 | 8.3µM* | -5% | ?
O=C(CCC(=O)Nc1ccccc1)N/N=C/c1ccncc1 | 5 | 23* | 10% | -2% | ?
COC(CNC(=O)C(=O)Nc1ccc2c(c1)N(S(=O)(=O)c1cccs1)CCC2)OC | · | · | 3% | · | ?
C=CCN(CC=C)CCOc1ccc(OC(C)C)cc1 | 84* | 18* | ? | -6% | ?
Cc1cc(C(=O)Nc2sc(C)c(C)c2C#N)no1 | 59* | 41* | · | -1% | 78%
Cc1sc(NC(=O)c2ccco2)c(C(Nc2ccccn2)c2ccccc2)c1C (configuration not stated) | 25 | 13* | ? | 0% | ?
CCOC(=O)c1sc(NC(=O)CSc2nnnn2-c2ccc(C)cc2)c(C(=O)OCC)c1C | -3 | 1 | 5.2µM* | 7% | ?
COc1ccc(-c2nnc(SCc3nc4ccccc4s3)n2C(C)C)cc1 | 86* | 28* | · | -10% | ?
Cc1cccc(N2CCN(C(=O)c3ccc4nc[nH]c4c3)CC2)c1C | -3 | -5 | ? | 2% | 1%
Cc1cc(C)n(-c2nc3ccccc3c(=O)n2OCC(C)C)n1 | 14 | -1 | 8% | -7% | 18%
O=C(Nc1cccnc1)c1cc(-c2cccs2)on1 | -5 | 1 | 10µM* | -7% | 235%
O=C(C1CCN(S(=O)(=O)c2ccc(F)cc2)CC1)N1CCCC(C(F)(F)F)C1 (configuration not stated) | · | · | ? | · | 0%
CCN1CCN(C(=O)c2ccc(COc3cccc(Cl)c3)o2)CC1 | -3 | -1 | -10% | 8% | 25%
Cc1nnsc1NC(=O)OCc1ccc(C(C)(C)C)cc1 | 13 | -2 | 48% | -1% | 30%
Cc1ccc(C)c(-c2[nH]ncc2CN2CCCC(CO)(Cc3ccccc3C)C2)c1 (configuration not stated) | -5 | -1 | ? | 8% | ?
CCOC(=O)c1c(NC(=O)CSc2nc3ccccc3c(=O)n2-c2ccccc2)sc(C(C)=O)c1C | -6 | 1 | 2.3µM* | 4% | 0.21µM*
CCOCCCNC(=O)c1ccc(-n2c(=S)[nH]c3ccccc3c2=O)cc1 | -4 | -2 | 0% | 1% | 23%
O=C(O)c1ccc(-n2cc(-c3cc4ccccc4oc3=O)[nH]c2=S)cc1 | 64* | 32* | 0.17µM* | ? | 127%
COc1ccc2nc(NC(=O)CSC(C)C(=O)Nc3cc(C)on3)sc2c1 (configuration not stated) | · | · | ? | · | -8%
CC(=O)c1cccc(NC(=O)CSc2ccc(-c3ccco3)nn2)c1 | 15 | 3 | -23% | -2% | -10%
Cc1cc(Nc2ccccc2)n2nc(C)c(-c3ccccc3)c2n1 | -4 | -1 | -30% | 2% | ?
CSc1ccccc1C(=O)Nc1c(C)cccc1C | 6 | -1 | 9% | 1% | -18%
COc1cc(CNc2nc3ccccc3s2)cc(OC)c1OC | -7 | 12 | 27% | -7% | -3%
CCc1cccc(NC(=O)CN(C)C2=NS(=O)(=O)c3ccccc32)c1 | · | · | 12µM* | · | ?
SMILES | Shiga inhibitor | CHX counter | Pf growth 96h | LmPK inh | Pf growth 48h
Cc1cc(C)n2nc(SC(C)C(=O)NC3CCCCC3C)nc2n1 (configuration not stated) | · | · | -13% | · | -2%
CC(C)C(=O)Nc1cccc(C(=O)Nc2cc([N+](=O)[O-])ccc2Cl)c1 | 17 | -2 | 7% | -8% | ?
Oc1ccc(C=NC2CCCCC2)c(O)c1 | -2 | 3 | 10µM* | -5% | 9%
CC1CN(C(=O)CCC(=O)NCc2ccccc2)c2ccccc2O1 (configuration not stated) | 6 | 5 | -3% | -4% | 12%
O=[N+]([O-])c1ccc(N2CCSCC2)cc1 | 52 | 12 | 23% | -4% | 20%
CC1=C(c2ccc(C)cc2)[N+](=O)C(C)(C)N1[O-] | 78* | 19* | ? | -20% | 61%
COC(=O)c1ccc(CSc2ccc3nnc(-c4cccc(F)c4)n3n2)o1 | -8 | 0 | ? | -4% | 12µM*
COc1ccc2nc(NC(=O)CNS(=O)(=O)c3cccs3)sc2c1 | 10 | 12 | -29% | 6% | ·
COc1ccc(CCC2(C)NC(=O)N(C(C)C(=O)N3c4ccccc4CC3C)C2=O)cc1 (configuration not stated) | · | · | ? | · | 13µM*
CCCn1c(SCC(=O)c2cc(OC)ccc2OC)nc2c1c(=O)n(C)c(=O)n2C | -8 | -8 | 11% | 1% | 9%
CCCCCN1CN(S(=O)(=O)c2cccs2)c2nc3ccccc3nc21 | 28 | 16* | ? | 7% | ?
O=C(O)C1C2C=CC(C2)C1C(=O)Nc1ccc2c(c1)OCCO2 (configuration not stated) | 113* | 80* | · | 0% | 31%
COc1ccccc1C1CC(c2ccc(NS(C)(=O)=O)cc2)=NN1S(=O)(=O)c1ccccc1 (configuration not stated) | -10 | -17 | ? | 4% | ?
CC(C)C(NC(=O)c1ccc(C(C)(C)C)cc1)C(=O)Nc1ccc(N2CCOCC2)cc1 (configuration not stated) | · | · | ? | · | 13µM*
COc1ccc(CNC(=O)COC(=O)CO/N=C(\C)c2ccc3c(c2)OCO3)cc1 | · | · | 54% | · | -3%
CC(=O)Nc1ccc(S(=O)(=O)NCC2CCC(C(=O)N3CC(C)CC(C)C3)CC2)cc1 (configuration not stated) | -12 | -2 | -24% | 13% | ?
CC(=O)NC1(C(F)(F)F)N=C(c2ccccc2)NC1=O (configuration not stated) | -5 | -2 | 22% | -10% | 6%
O=c1ccn(-c2cccc(C(F)(F)F)c2)nc1-c1ccn(-c2ccccc2)n1 | -18 | 10 | 0% | 1% | 10µM*
CCc1ccc(C(c2c(C)nn(-c3ccccc3)c2N)c2c(C)nn(-c3ccccc3)c2N)cc1 | -4 | 2 | ? | 4% | 8.3µM*
O=C(NC(=S)Nc1cccc(Cl)c1N1CCCCC1)c1ccc2c(c1)OCCO2 | 10 | 20* | ? | 0% | ?
COCCNC(=O)c1nc2c(nnn2Cc2cc(C)ccc2C)c(=O)[nH]1 | 2 | -4 | 9.3µM* | 1% | -5%
CCN(CC)CCCN1C(=O)c2oc3ccccc3c(=O)c2C1c1cccs1 (configuration not stated) | -4 | 19 | · | -3% | 10%
O=C1[C@@H]2[C@@H]3C[C@@H]([C@H]4ON=C(c5ccc(Cl)cc5)[C@@H]34)[C@@H]2C(=O)N1C1CCCCC1 | -6 | 7 | 10µM* | 0% | 25%
